The source made the active and inactive calls. Where a call stands in place of a potency, no number is given. Calls come from the whole dose curve; as a rule, active = well fitted cell-killing curve with a large enough effect; inconclusive = small, poorly fitted or top-dose-only effect; inactive = flat fitted curve, though single readings scatter.

The assay is described as follows: Cell Viability - LYMP1-002 - Assay at 24 hr (AID 993). To be noted: LYMP1-002 lymphoblastoid cells viability; series mostly up to 92.2 µM. The text has this:
NIH Chemical Genomics Center [NCGC]
NIH Molecular Libraries Screening Centers Network [MLSCN]
National Institutes of Environmental Health Sciences [NIEHS]
National Toxicology Program [NTP]
We have developed a 1536-well cell-based assay for quantitative high throughput screening (qHTS) against a number of cell lines to determine in vitro cytotoxicity of small molecules. This particular assay uses a human lymphoblastoid cell line (LYMP1-002) purchased from Coriell Institute for Medical Research.
NCGC Assay Protocol Summary:
The CellTiter-Glo luminescent cell viability assay (Promega) is a homogeneous method to measure the number of viable cells in culture. The end point readout of this assay is based on quantitation of intracellular ATP, an indicator of metabolic activity, using the luciferase reaction. Luciferase catalyzes the oxidation of beetle Luciferin to oxyluciferin and light in the presence of ATP. The luminescent signal is proportional to amount of ATP present.
Using the CellTiter-Glo luminescent cell viability assay, the amount of cellular ATP was measured in the lymphoblastoid cell line with complete culture medium following compound treatment for 24 hours. The assay was performed in opaque white Kalypsys 1536-well plates. In the screen, tetraoctylammonium bromide was used as positive control. Library compounds were measured for their ability to cause acute toxicity in the cell line, as reflected by a decrease in intracellular ATP levels, in a concentration-dependent manner. […] AC50 values were determined from concentration-response data modeled with the standard Hill equation.
qHTS protocol for CellTiter Glo lymphoblastoid cellular assay
[Step] [Parameter] [Value] [Description]
1. Reagent; 5 uL; 2500 lymphoblastoid cells/well
2. Time; 5 hr; 37 C incubation
4. Controls; 23 nL; Tetraoctylammonium bromide 6.4pM to 92 uM
5. Time; 24 hr; 37 C incubation
6. Reagent; 5 uL; CellTiter Glo reagent
7. Time; 30 min; Room Temperature
8. Detection; Luminescence; Viewlux plate reader
Keywords: cell viability, cytotoxicity, lymphoblastoid cell line, luminescence, NTPHTS, NTPHTS_NCGC, NIEHS, DSSTox, MLSMR, MLSCN, NIH Roadmap, qHTS, NCGC
Consider `CCCCOC(=O)c1ccccc1N`, for which the Potency entry is “inactive”.

Turning to `COc1c(C(C)(C)C)cc([N+](=O)[O-])c(C)c1[N+](=O)[O-]`, the Potency entry was “inactive”.

In the case of `C=CC(=O)OCC(CC)CCCC` (stereo not given), the Potency entry is “inactive”.

For the molecule `Nc1ccc(-c2ccc(N)cc2)cc1`, the Potency entry is “inactive”.

As to `BrCC(Br)C1CCC(Br)C(Br)C1` (stereo not given), the Potency result is “inactive”.

For the molecule `Nc1c(Cl)cc([N+](=O)[O-])cc1Cl`, the Potency result is “inactive”.

Regarding `CCCCOC(C)=O`, the Potency entry was “inactive”.

Turning to `CC(=O)NNc1ccccc1`, the Potency result was “inactive”.

As to `ClCC(Br)CBr` (stereo not given), the Potency entry was “inactive”.

Turning to `CCN(CC)CCO`, the Potency result was “inactive”.

In the case of `CC(C)(C)C(O)(CCc1ccc(Cl)cc1)Cn1cncn1` (stereo not given), the Potency result is “inactive”.

On to `Cc1ccc(N)c(C)c1`, for which the Potency entry was “inactive”.

Consider `S=C1NCCN1`, for which the Potency entry is “inactive”.

On to `C=CC=O`, for which the Potency result is “inactive”.

Consider `Nc1ccc(-c2ccccc2)cc1`, for which the Potency entry was “inactive”.

For the molecule `Cc1cc(-c2ccc(N)c(C)c2)ccc1N`, the Potency entry is “inactive”.

For the molecule `c1ccc(NNc2ccccc2)cc1`, the Potency entry is “inactive”.

Turning to `CC(C)Br`, the Potency entry was “inactive”.

For `BrCC(Br)(Br)Br`, the Potency result was “inactive”.

For the molecule `O=C(O)C(Br)Br`, the Potency result is “inactive”.

Take `COP(=S)(OC)SCn1nnc2ccccc2c1=O`: the Potency entry is “inactive”.

With `C(CCOCC1CO1)COCC1CO1` (stereo not given), the Potency entry was “inactive”.

On to `Nc1ncc([N+](=O)[O-])s1`, for which the Potency entry is “inactive”.

Take `ClC(Cl)(Cl)C(Cl)(Cl)Cl`: the Potency entry was “inactive”.

For `O=S(=O)(Cl)c1ccccc1`, the Potency entry was “inactive”.

On to `CC1CC(=O)O1` (stereo not given), for which the Potency result is “inactive”.

On to `CCN(CC)N=O`, for which the Potency entry is “inactive”.

Regarding `Nc1cc(Cl)ccc1O`, the Potency result was “inactive”.

In the case of `BrCCc1ccccc1`, the Potency result is “inactive”.

Consider `Cc1cc(C)cc(OP(=O)(Oc2cc(C)cc(C)c2)Oc2cc(C)cc(C)c2)c1`, for which the Potency result was “inactive”.

As to `OCCBr`, the Potency entry was “inactive”.

Regarding `COc1ccccc1N`, the Potency entry was “inactive”.

As to `CC(C)[C@]12CC(=O)[C@H](C)[C@H]1C2`, the Potency result is “inactive”.

For `O=C(O)C(Br)CBr` (stereo not given), the Potency result is “inactive”.

For `Nc1ccc([N+](=O)[O-])cc1N`, the Potency result is “inactive”.

As to `O=[N+]([O-])c1ccc(Cl)c(Cl)c1Cl`, the Potency entry is “inactive”.

On to `C/C=C/CC#N`, for which the Potency entry was “inactive”.

With `Clc1cc(Cl)c(Cl)c(Cl)c1`, the Potency entry is “inactive”.

As for `NC1CCC(CC2CCC(N)CC2)CC1` (stereo not given), the Potency entry was “inactive”.

For the molecule `OCCCCO`, the Potency result was “inactive”.

For the origin of these results see PubChem BioAssay (NCATS).
